Measurements published in PubChem BioAssay AID1740 (National Center for Advancing Translational Sciences (NCATS), 2009).
Inconclusive results are not listed. Unmarked numbers belong to inactive results. The source made the active and inactive calls. The call rests on the fitted dose curve; in most records, active means well fitted activation curve with a large enough effect; inconclusive means small, poorly fitted or top-dose-only effect; inactive means no such curve, though single readings can be large or run the other way.

Assay: Confirmation Concentration-Response Assay for Enhancers of SMN2 Splice Variant Expression
Conditions: HEK293 SMN2-exon7-luciferase splicing reporter, luminescence, 30-36 h; series mostly up to 46.1 µM; activation: at the top concentration
Excerpt: NIH Chemical Genomics Center [NCGC] NIH Molecular Libraries Probe Production centers Network [MLPCN] MLPCN Grant: R03 MH084179-01 Assay Submitter (PI): Elliot Androphy NCGC Assay Overview: Spinal muscular atrophy (SMA) is caused by insufficient levels of the survival motor neuron protein SMN. The SMN locus on chromosome 5q13 contains two inverted copies of SMN called SMN1 and SMN2 which are 99% identical at the amino acid level. SMN1 is a fully functional protein and SMN2 skips exon 7 90% of the time. Skipping of exon 7 produces non-functional protein product. 10% of the SMN2 protein includes exon 7 and is fully functional. In the SMA disease state, mutations in the SMN1 locus are the cause of the disease state. Because only 10% of SMN2 is of the fully functional form, it is not sufficient to overcome the deficiency produced by the loss of the SMN1 product. A therapy that either increase the amount of SMN2 product made or to increase the inclusion of exon 7 has been proposed for the treatment of SMA. We have designed an assay to identify small molecules that can increase the amount of functional SMN2 product by appending a luciferase reporter gene after the native SMN2 gene, such that inclusion of exon 7 in the expressed product places the luciferase sequence in frame, thus generating functional luciferase enzyme.
NCGC Assay Protocol Summary: This screen utilizes a luciferase reporter gene assay, combining the promoter with the major portion of the native SMN2 cDNA (exons 1 -7, intron 8 , exon 8 fused to luciferase) stably expressed in HEK293 cells. Compounds that increase luciferase signal presumably enhance expression of the functional SMN2 splice variant. Passaging media contained DMEM w/ glutamax (+phenol red) 10% FCS, 1x pen/strep, 200 ug/ml hygro, 1x sodium pyruvate. Assay media contained DMEM w/ glutamax (-phenol red) 10% FCS, 1x pen strep, 1x pyruvate Sequence, Parameter, Value, Description (1) Cells, 5 uL, 2000 cells/well, 1536 TC treated White solid bottom plate (2) Time, 10-12 hours, 37C 5% CO2 (3) Compound, 23 nl, MLSMR Library (4) Control Compound, 23 nL, Sodium butyrate st 4.5mM (final) conc (5) Time, 30-36 hours, 37C 5% CO2 (6) Reagent, 3 ul, One Glo (TM) from Promega (7) Time, 5-15 minutes, Room temp (8) Detector, Viewlux: luminescent read, 60 second integration, high speed 2x binning Keywords: Spinal muscular atrophy, SMA, SMN2, high throughput screening, MLSMR, MLPCN, NIH Roadmap, qHTS and NCGC

Compound | Potency | activation
OC[C@H]1O[C@@H](n2cnc3c(Nc4ccccc4)ncnc32)[C@H](O)[C@H]1O | 8.91 µM (active) | –
Clc1nc(NCc2cccs2)c2[nH]cnc2n1 | – | -49.8%
Clc1ccc(-c2nnc(-c3ccccc3)c(N3CCSCC3)n2)cc1 | – | -1.83% [at 22.7 µM]
Clc1ccc(-c2nnc(-c3ccc(Br)cc3)c(N3CCSCC3)n2)cc1 | – | -10.7% [at 9.48 µM]
CCC(=O)n1nc(NCc2ccccc2OC)nc1NCc1ccccc1OC | – | -36.1%
CCCCOC(C)n1cc(F)c(=O)[nH]c1=O (stereo not given) | – | -17.1% [at 22.7 µM]
FC(F)C(F)(F)C1=CC(c2cccs2)=NCCN1 | – | 0.924%
NC(=O)N1c2ccccc2C=Cc2ccccc21 | – | -12.8%
Cc1ccc(-c2nnc(-c3ccccc3)c(N3CCOCC3)n2)cc1 | – | 3.26% [at 9.48 µM]
Cc1ccc(-c2nnc(-c3ccccc3)c(-c3ccccc3)n2)cc1 | – | 5.5% [at 22.7 µM]
N#C/C(=C\Nc1ccccc1SC(F)(F)F)c1nc(-c2ccc(Cl)cc2)cs1 | – | -29.8%
CN(Cc1ccccc1)Cc1c(F)cccc1F | – | -9.07%
FC(F)(F)c1nnc(-c2ccccc2)nc1Oc1ccccc1 | – | 0.177% [at 22.7 µM]
NC(=O)C1(N2CCCCC2)CCN(c2nc(-c3ccccc3)cs2)CC1 | – | -7.38% [at 22.7 µM]
O=C(Nc1nc(-c2ccc3ccccc3c2)cs1)C1CCN(S(=O)(=O)c2cccs2)CC1 | – | -43.5% [at 22.7 µM]
OCCCNc1nc(-c2ccc(Br)cc2)nnc1-c1ccc(Cl)cc1 | – | -38.2% [at 22.7 µM]
CC(C)(C)n1nnnc1C(c1ccc2ncccc2c1)N1CCSCC1 (stereo not given) | – | -2.06%
Cc1ccc(C2c3c(oc4ccccc4c3=O)C(=O)N2CCCN2CCOCC2)o1 (stereo not given) | – | 14.5%
CCOc1ccc2nc(N3CCC(C(=O)N4CCN(c5ccccn5)CC4)CC3)sc2c1 | – | -40.3% [at 22.7 µM]
Cc1oncc1C(=O)Nc1ccc(C(F)(F)F)cc1 | 7.08 µM (active) | –

Compound | Potency | activation
c1ccc(-c2nnc(-c3ccccc3)c(-c3c[nH]c4ccccc34)n2)cc1 | – | 4.63% [at 22.7 µM]
CCCc1sc(N2CCCC(C(N)=O)C2)nc1-c1ccccc1 (stereo not given) | – | -3.13% [at 22.7 µM]
O=S(=O)(NC1CCCc2ccccc21)c1cnc[nH]1 (stereo not given) | – | -0.677%
Clc1ccc(-c2nnc(-c3ccccc3)nc2N2CCSCC2)cc1 | – | 6.97% [at 9.48 µM]
CCCSc1nnc(Sc2nnnn2-c2ccccc2)s1 | – | -84.7%
COCCCN1C(=O)C(=O)/C(=C(/O)c2ccc3c(c2)CC(C)O3)C1c1cccnc1 (stereo not given) | – | 8.87%
COC(=O)C1=C(C)NC(=O)/C1=C\c1cc(C)n(-c2ccccc2F)c1C | – | -7.59%
CC(/C=C/C(=O)NO)=C\[C@@H](C)C(=O)c1ccc(N(C)C)cc1 | 1.12 µM (active) | –
CCC1=Nc2ccccc2-c2nnc(SC)nc2O1 | – | -6.69% [at 22.7 µM]
O=C(NCCCNCCCNC(=O)c1ccccn1)c1ccccn1 | – | -12%
O=C1CCC(C(=O)Nc2cccc3ccccc23)N1 (stereo not given) | – | 13%
CC1CN(c2nc(-c3ccc(Br)cc3)nnc2-c2ccccc2)CC(C)N1 (stereo not given) | – | -5.21% [at 9.48 µM]
CCOc1c(Cl)cc(C(=O)Nc2ccccc2C(=O)O)cc1Cl | 2.82 µM (active) | –
Cc1ccc(-c2csc(N3CCC(NS(=O)(=O)c4ccc5c(c4)OCCO5)CC3)n2)cc1 | – | -59.4% [at 22.7 µM]
c1coc(CNc2ncnc3ccccc23)c1 | – | -53.2%
Clc1nc(NCc2ccco2)c2[nH]cnc2n1 | – | -44.5%
CN(C)CCCN(C(=O)c1cccs1)c1nc(-c2ccccc2)cs1 | – | -7.7% [at 22.7 µM]
Cn1c(C(=O)NCc2cccs2)cc2oc3ccccc3c21 | 2.82 µM (active) | –
O=C(NCCc1cn2ccsc2n1)c1cccs1 | – | 1.45%
COc1ccc(-c2csc(N3CCC(c4ccccc4)CC3)n2)cc1 | – | -18% [at 22.7 µM]
